Source: PubChem BioAssay AID1259343 (VanderVen Lab, College of Veterinary Medicine, Cornell …, 2017)
Out of some 6,200 compounds screened, about 2,900 (47%) were called active. No stated cut-off is given here; in the data, active means inhibition above about 50%; inactive means the rest. So high a share suggests a set chosen from earlier hits. Some of the results follow.

Assay: Mycobacterium tuberculosis growth inhibition, primary screen (AID 1259343)
Details: inhibition: at 10 µM, active compounds read high; outcome: 10 uM

Row | Structure (SMILES) | inhibition
1 | Cc1csc(Sc2ccc(NC(=O)C3CCC3)c(C)c2)n1 | 33.2% (inactive)
2 | Clc1ccc(C=NOCc2nnc(-c3ccccc3Br)o2)cc1Cl | 50.2% (active)
3 | C=CCNC(=S)NN=C1CCCCc2ccccc21 | -17.9% (inactive)
4 | O=[N+]([O-])c1ccc2nc(C(F)(F)F)[nH]c2c1 | 102% (active)
5 | COCCNCc1c(-c2ccccc2)noc1N(C)C1CCCCC1 | 82.5% (active)
6 | CCOC(=O)c1ccc(NC(=O)CSc2nc(=O)n3ccccc3n2)cc1 | 90.4% (active)
7 | Nc1ccc(-n2cnc3ccccc32)cc1 | 90.2% (active)
8 | Cc1nc(NC(=O)c2cccc(Br)c2)oc1C | 94.3% (active)
9 | CC(=O)NC(C)C(=O)Nc1cccc(Sc2ccccc2)c1 (centres undefined) | 62.7% (active)
10 | Fc1c(F)c(F)c(N2CCNCC2)c(F)c1F | -14.9% (inactive)
11 | COc1ccc(N2CN=C3SCC(=O)N3C2)cc1 | 95.9% (active)
12 | CC(C)(C)c1nnc2sc(SCC(=O)NCC3CCCCC3)nn2c1=O | 73.1% (active)
13 | O=c1c2cnc(N3CCOCC3)nc2ccn1-c1ccc(Cl)c(Cl)c1 | 12.3% (inactive)
14 | CCc1ccc(CN(C)C(=O)c2cc(COc3ccc(-n4cncn4)cc3)on2)cc1 | 36.7% (inactive)
15 | Brc1cc(CNC2C3CCCC2CN(C2CC2)C3)cs1 (centres undefined) | 23.7% (inactive)
16 | COc1ccnc(CS(=O)c2nc3ccc(OC(F)F)cc3[nH]2)c1OC (centres undefined) | 100% (active)
17 | CC(Oc1ccc2cc(Br)ccc2c1)C(=O)NC(N)=O (centres undefined) | 80.7% (active)
18 | O=C1CSC2=NCN(c3ccc(Cl)c(Cl)c3)CN12 | 71.9% (active)
19 | CCOC(=O)c1c(C)[nH]c(N=Nc2ccc3c(c2)OCO3)c1C | 104% (active)
20 | O=c1ccc(-c2ccc(F)cc2)nn1Cc1ccc(Br)cc1 | 46.8% (inactive)
21 | N#Cc1ccc(OS(=O)(=O)c2cccc(F)c2)cc1 | 92.1% (active)
22 | COc1ccc(CCc2nnc(CCC(=O)N3CCC(c4ccc(F)cc4)C3)o2)cc1 (centres undefined) | 15.2% (inactive)
23 | c1ccc(-c2cc(-c3ccccc3)on2)cc1 | 46.9% (inactive)
24 | COc1ccc(-c2coc3c(O)c(OC)ccc3c2=O)cc1 | 67% (active)
25 | Cc1ccc(N=Cc2c(Nc3ccccc3)nc3c(C)cccn3c2=O)cc1 | -12% (inactive)
26 | O=c1oc2ccccc2cc1S(=O)(=O)c1ccc(Cl)cc1 | -58.5% (inactive)

Row | Structure (SMILES) | inhibition
27 | N#CC(=Cc1cccc2ccccc12)c1nc(C2CC2)cs1 | 96.1% (active)
28 | CC(C)c1nnc(SCc2cccnc2)c2c1cnn2-c1ccc(F)cc1 | 48% (inactive)
29 | CN(Cc1ccc(F)cc1F)C(=O)NCc1cccc(C(F)(F)F)c1 | 91% (active)
30 | Cc1cccc(N2CCC(=NC(N)=S)N2)c1 | 33.7% (inactive)
31 | Cc1ccc(-c2nsc(C(=O)N3CCCC(C)C3)c2N)cc1 (centres undefined) | 47.8% (inactive)
32 | CC(c1ccc(Cl)cc1)N(C)C(=O)c1ccc[nH]1 (centres undefined) | -3.09% (inactive)
33 | O=C(Cc1ccc2c(c1)CCC2)NCCc1ccc2c(c1)OCCO2 | 37.8% (inactive)
34 | CCCCCCC(C)=NNc1ccc([N+](=O)[O-])cc1 | 98.5% (active)
35 | CCc1ccc(-c2noc(CSc3nnc(N)s3)n2)cc1 | 12.6% (inactive)
36 | NC1=NC(=O)C(CC(=O)Nc2ccc(SC(F)(F)C(F)(F)C(F)(F)F)cc2)S1 (centres undefined) | 35.5% (inactive)
37 | O=C(Nc1ccc(-c2cscn2)cc1)C1CCCN(C(=O)c2cccs2)C1 (centres undefined) | 58.2% (active)
38 | CCc1c(C)sc2[nH]c(=S)n(C)c(=O)c12 | 24.5% (inactive)
39 | CC(OC1CC(=O)CC2C(=O)c3ccccc3C(=O)C12)c1ccccc1 (centres undefined) | 94.3% (active)
40 | CN1C(=CC=NNc2nc3ccccc3s2)C(C)(C)c2ccccc21 | 97% (active)
41 | Cc1cc(Cl)ccc1C(=O)C1CCCN(Cc2ccc(C#CCCO)cc2)C1 (centres undefined) | 77.5% (active)
42 | CC(C)c1cc(=O)[nH]c(-n2nc(-c3cccs3)cc2NC(=O)c2ccc(Br)o2)n1 | 99.9% (active)
43 | O=C(c1ccc(Cl)cc1)c1c(O)cc(-c2ccc(Cl)cc2)oc1=O | 84% (active)
44 | O=C(Nc1nnc(SCCc2ccccc2)s1)C1CCCCC1 | 3.18% (inactive)
45 | C=CCn1c(SCC(=O)NC(=O)NC)nnc1-c1ccncc1 | -1.24% (inactive)
46 | COc1cc(C(=O)NCC(=O)Nc2nc3c(ccc4ccccc43)s2)cc(OC)c1OC | 88.5% (active)
47 | Cc1nc2ccccc2c(=O)n1NC(=S)NC(=O)c1ccc(Br)cc1 | 40.8% (inactive)
48 | O=c1c2sccc2nc(SCCc2ccccn2)n1-c1ccccc1 | 12.8% (inactive)
49 | O=C(NCC1CCCc2ccccc21)c1ccccn1 (centres undefined) | 3.26% (inactive)
50 | Fc1ccc(Cn2nnc3c(SCc4ccccc4)ncnc32)cc1 | 93.4% (active)
51 | Brc1c(-c2ccccc2)nc2ccccn12 | 40% (inactive)
52 | CCCNC(=O)C1(C)CCN(Cc2csc(-c3ccc(Cl)cc3)n2)C1 (centres undefined) | 30.7% (inactive)

Row | Structure (SMILES) | inhibition
53 | CC(C)c1cc(=O)[nH]c(-n2nc(-c3cccs3)cc2NC(=O)c2cc3ccccc3o2)n1 | 100% (active)
54 | COc1cc(C=Nc2ccc3ncccc3c2)cc(OC)c1OC | -5.15% (inactive)
55 | CSc1nc(NCC(C)C)c2cnn(CCNC(=O)CC(C)C)c2n1 | -2.36% (inactive)
56 | Cn1c2ccccc2n2c3ncccc3c(=O)c(C#N)c12 | 41.8% (inactive)
57 | CC(C)Cc1noc(-c2ccc(-c3ccc4c(c3)OCCO4)nc2)n1 | 3.86% (inactive)
58 | COc1ccc(NC(=O)Cc2ccccc2F)cc1Cl | 14.2% (inactive)
59 | CCOc1nc(C#N)nc(N2CCOCC2)n1 | 22.3% (inactive)
60 | COc1cccc(-c2cc(C(=O)O)nc3cc(-c4ccc(Cl)cc4)nn23)c1 | 59.4% (active)
61 | CN(C)P(=NC(=S)Nc1ccc(SC(F)F)cc1)(c1ccncc1)N(C)C | inactive
62 | CCOC(=O)C(CC)Sc1ncnc2c1nnn2-c1ccc(F)cc1 (centres undefined) | 36.5% (inactive)
63 | COc1ccc(C)cc1CCNC(=O)c1ccsc1 | 26.8% (inactive)
64 | CC1(C)CC(C=Cc2cccs2)=Nc2ccccc2S1 | -37.6% (inactive)
65 | O=C(CSCc1ccncc1)Nc1ccc(-c2cncnc2)cc1 | 89.9% (active)
66 | COc1ccc(OCCOc2ccccc2C#N)cc1 | 56.9% (active)
67 | CC1CCN(C(=O)Nc2ccc(Br)cc2)CC1 | 30.1% (inactive)
68 | Cc1cc(OCc2cccc(Cl)c2)ccc1N | 92.4% (active)
69 | Cc1ccc(Cn2ncc3c(N4CCC(C)CC4)ncnc32)cc1 | 25.7% (inactive)
70 | COCC1CCCN(c2nncc(-c3ccc(Cl)cc3)n2)C1 (centres undefined) | 9.94% (inactive)
71 | CC(=O)Nc1ccc(OCc2ccc(Br)cc2F)cc1 | 62.5% (active)
72 | Cc1oc(-c2ccc3ccccc3c2)nc1CN1CCN(C(=O)c2ccco2)CC1 | 78.8% (active)
73 | Cc1noc(CNc2cc(Cl)ccc2Oc2ccccc2)n1 | 33.9% (inactive)
74 | N#Cc1cccc(NN=C2CCN(c3ccc(F)cc3)CC2)c1 | 95.8% (active)
75 | N#Cc1ccccc1-c1ccc(COc2coc(CN3CCN(C(=O)c4ccc([N+](=O)[O-])o4)CC3)cc2=O)cc1 | 102% (active)
76 | CCOc1cccc(OCc2nc(-c3ccco3)oc2C)c1 | 75.2% (active)
77 | c1ccc(-c2ccc(CCC3CCN(Cc4cccs4)CC3)cc2)cc1 | 43.2% (inactive)
78 | CC(C)Cc1nc(CS(=O)(=O)C/C=C/c2ccccc2)no1 | 43.6% (inactive)

Row | Structure (SMILES) | inhibition
79 | Fc1ccccc1CSc1ncnc2c1nnn2Cc1ccccc1F | 94.8% (active)
80 | COc1cccc(NC(=O)N2CCc3nc(Nc4cc(Cl)cc(Cl)c4)ncc3C2)c1 | 33.2% (inactive)
81 | C=CCC1SC(=NN=Cc2cccs2)NC1=O (centres undefined) | 22.9% (inactive)
82 | CC(c1ccc(F)cc1)N(C)C(=O)CN1CC(O)CC1c1cc(F)ccc1F (centres undefined) | 84% (active)
83 | Cc1cc(=O)[nH]c(-n2nc(-c3cccs3)cc2NC(=O)C2CC2)n1 | 2.59% (inactive)
84 | Cc1c(-c2ccccc2)sc2ncn(CC(=O)N3CCCCC3C)c(=O)c12 (centres undefined) | 48.6% (inactive)
85 | CC1CCC(NC(=O)c2ccc(Br)o2)CC1 (centres undefined) | 25.1% (inactive)
86 | CN(Cc1nc2ccccc2c(=O)[nH]1)C(=O)c1cccc(Cl)c1Cl | 44.4% (inactive)
87 | C=CCSc1nnc(NC(=O)C2CCCCC2)s1 | 91.9% (active)
88 | C=CCOc1ccc(-c2ccc(C#N)cc2)cc1 | -10.6% (inactive)
89 | Cc1cccc(N2CCN(C(=O)c3cc(COc4ccc(F)c(F)c4)on3)CC2)n1 | 52.2% (active)
90 | Cc1nc(COc2ccccc2C(=O)Nc2ccc(Cl)cc2C)cs1 | -36.5% (inactive)
91 | Cc1cc(=O)[nH]c(SCc2cc(-c3ccco3)on2)c1C#N | 20.5% (inactive)
92 | Fc1ccc(CSCc2csc(-c3ccc(F)cc3)n2)cc1 | 38.6% (inactive)
93 | Nc1ccc(-c2nc3cc(Cl)ccc3o2)cc1 | 90.3% (active)
94 | Cc1c(C(=O)O)cnn1-c1ccc(Br)cc1 | 39.2% (inactive)
95 | CC(=O)Nc1ccc(-c2csc(NC(=O)C3Cc4ccccc4O3)n2)c(F)c1 (centres undefined) | 16.7% (inactive)
96 | O=C(CSc1nnc(Cc2cccs2)n1C1CC1)N1CCOC1=O | -19.6% (inactive)
97 | CCOc1ccc(N2C(=O)C3N=NN(Cc4cc(C(=O)OC)ccc4OC)C3C2=O)cc1 (centres undefined) | -31.4% (inactive)
98 | CC(C)(C)c1cc(=O)n2[nH]cc(-c3ccc(Cl)cc3)c2n1 | 32.1% (inactive)
99 | CCOc1ccc(OCCCCOc2ccccc2[N+](=O)[O-])cc1 | 83.2% (active)
100 | CN(C)c1cccc(Nc2nccc3c2cc(-c2ccccc2)n3C)c1 | 74.6% (active)
101 | O=C(Nc1ccc(Br)cc1)c1cc(Br)cc(Br)c1O | 101% (active)
102 | CNC(=O)NC(=O)C(C)Sc1nnc(Nc2ccc(C)cc2)s1 (centres undefined) | 54.2% (active)
103 | O=c1cc(CSc2nnc(-c3ccc(Cl)s3)o2)occ1O | 80.1% (active)
104 | CCC(C)(C)C1CCC(NC(=O)c2ccnc(C)n2)CC1 (centres undefined) | 70.8% (active)
